Data reported in PubChem BioAssay.
Calls of active or inactive are those of the source.

Key:
[1] = optical density shifts of acrAB sulA E. coli – strain DRC41, OD650, 48 h, E. coli filamentation inducer project, primary screen (AID 1152); conditions: higher = more signal, called active from +8 up or from −8 down;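 note: E. coli MC1000 strain DRC41 lacking acrAB efflux pump and sulA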
[2] = probe aLefty1 binding on compound microarray – biochemical, small-molecule microarray, 635/667 nm fluorescence, primary screen (AID 1153); conditions: higher = more signal;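 note: score merges spot fluorescence with signal-to-noise ratio from the scanned slide images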
[3] = plasmodial surface anion channel blockers, osmotic lysis – cell-based, P. falciparum Indochina, OD700, 1 h, primary screen (AID 1154); conditions: P. falciparum Indochina infected RBC osmotic lysis, higher = more signal, called active from +8 up or from −8 down
[4] = plasmodial surface anion channel blockers, osmotic lysis – cell-based, P. falciparum Indochina, OD700, 2 h, primary screen (AID 1155);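 note: lysis reports solute entry through the parasite surface anion channel PSAC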; conditions: P. falciparum Indochina infected erythrocytes, higher = more signal, called active from +8 up or from −8 down
[5] = changes in parasitized red cell lysis, either direction – P. falciparum Indochina, OD700, 3 h, PSAC antagonist project, primary screen (AID 1156); conditions: P. falciparum-infected erythrocytes, osmotic lysis, higher = more signal, called active from +8 up or from −8 down
[6] = plasmodial surface anion channel blockers, osmotic lysis – cell-based, P. falciparum Indochina, OD700, 18 h, primary screen (AID 1157); conditions: P. falciparum Indochina infected erythrocytes, osmotic lysis OD700, 18 h; higher = more signal, called active from +8 up or from −8 down
[7] = S6 kinase pathway phospho-S6 level changes – cell-based, A549, cytoblot, luminescence, serum-stimulated, primary screen (AID 1158); conditions: 5 h, higher = more signal;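 note: serum-stimulated A549 lung adenocarcinoma cells; signal is phosphorylated S6 detected by cytoblot immunostaining with HRP secondary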
[8] = target: NADPH oxidase 2 (Homo sapiens) (UniProt P04839); assay: compounds shifting NOX2 Amplex Red fluorescence – cell-based, HEK293-NOX2, PMA-stimulated, NOX inhibitor project, primary screen (AID 1159); conditions: 45 min, higher = more signal, called active from +8 up or from −8 down; note: test concentration not given here
[9] = target: NADPH oxidase 4 (Homo sapiens) (UniProt Q9NPH5); assay: compounds shifting NOX4 Amplex Red fluorescence – cell-based, HEK293-NOX4, tetracycline-induced, NOX inhibitor project, primary screen (AID 1160); conditions: HEK293-NOX4, Amplex Red H2O2 fluorescence, 45 min; higher = more signal, called active from +8 up or from −8 down
[10] = target: NADPH oxidase 5 (Homo sapiens) (UniProt Q96PH1); assay: compounds shifting NOX5 Amplex Red fluorescence – cell-based, HEK293-NOX5, NOX inhibitor project, primary screen (AID 1161); conditions: HEK293-NOX5, ionomycin, 45 min, higher = more signal
[11] = compound effects on lung adenocarcinoma cell viability – A549, calcein-AM fluorescence, 48 h, basal, profiling panel (AID 1162); conditions: higher = more signal; note: test concentration not given here
[12] = compound effects on differentiated 3T3-L1 adipocyte viability – cell-based, 3T3-L1 adipocytes, calcein-AM fluorescence, 48 h, basal, profiling panel (AID 1163); conditions: 3T3-L1 adipocytes viability, higher = more signal; note: test concentration not given here
[13] = compound effects on hepatocellular carcinoma cell viability – HepG2, calcein-AM fluorescence, 48 h, basal, profiling panel (AID 1164); conditions: higher = more signal; note: test concentration not given here
[14] = compound effects on multiple myeloma cell viability – MM1S, calcein-AM fluorescence, 48 h, basal, profiling panel (AID 1165); conditions: higher = more signal; note: test concentration not given here
[15] = calcein-AM signal in unstimulated myeloma cells – cell-based, calcein-AM fluorescence, 48 h, PK04 Diversity Set, profiling panel (AID 1166); conditions: RPMI8226 myeloma viability, higher = more signal;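 note: cells grown under basal conditions without added stimulus; test concentration not given here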
[16] = JC-1 mitochondrial signal, unstimulated HepG2 cells – cell-based, JC-1 fluorescence, 24 h, 100 nL compound, profiling panel (AID 1167); conditions: HepG2 mitochondrial potential, higher = more signal; note: test concentration not given here
[17] = JC-1 mitochondrial signal, unstimulated adipocytes – cell-based, JC-1 fluorescence, 3T3-L1 adipocytes, 24 h, 100 nL compound, profiling panel (AID 1168); conditions: JC-1 mitochondrial fluorescence, higher = more signal, called active from +8 up or from −8 down; note: test concentration not given here
[18] = JC-1 mitochondrial signal, unstimulated myeloma cells – cell-based, JC-1 fluorescence, RPMI8226, 24 h, 100 nL compound, profiling panel (AID 1169); conditions: JC-1 mitochondrial potential fluorescence, higher = more signal; note: test concentration not given here
[19] = JC-1 mitochondrial signal, unstimulated MM1S myeloma – cell-based, JC-1 fluorescence, 24 h, 100 nL compound, profiling panel (AID 1170); conditions: MM1S mitochondrial potential, higher = more signal; note: test concentration not given here
[20] = resazurin metabolic signal in A549 cells – cell-based, resazurin fluorescence, 24 h, PK04 Diversity Set, profiling panel (AID 1171); conditions: A549 viability, higher = more signal, called active from +8 up or from −8 down; note: test concentration not given here

Chain of NADPH oxidase 2 (Homo sapiens) (P04839 whole entry, looked up): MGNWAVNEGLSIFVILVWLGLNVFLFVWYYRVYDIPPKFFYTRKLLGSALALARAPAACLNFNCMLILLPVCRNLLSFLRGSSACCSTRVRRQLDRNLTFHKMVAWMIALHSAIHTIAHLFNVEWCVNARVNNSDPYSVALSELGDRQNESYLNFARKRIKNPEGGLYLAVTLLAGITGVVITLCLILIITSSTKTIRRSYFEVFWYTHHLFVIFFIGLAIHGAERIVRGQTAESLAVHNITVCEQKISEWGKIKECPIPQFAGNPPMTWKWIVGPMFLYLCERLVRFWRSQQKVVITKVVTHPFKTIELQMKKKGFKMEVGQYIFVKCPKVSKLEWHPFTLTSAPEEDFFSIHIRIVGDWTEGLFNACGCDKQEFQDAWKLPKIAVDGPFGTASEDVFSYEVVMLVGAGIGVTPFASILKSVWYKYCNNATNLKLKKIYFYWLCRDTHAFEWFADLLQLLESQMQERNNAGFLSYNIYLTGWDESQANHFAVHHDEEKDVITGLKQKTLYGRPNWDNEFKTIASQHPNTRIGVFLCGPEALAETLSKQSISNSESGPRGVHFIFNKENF
Chain of NADPH oxidase 4 (Homo sapiens) (Q9NPH5 whole entry, looked up): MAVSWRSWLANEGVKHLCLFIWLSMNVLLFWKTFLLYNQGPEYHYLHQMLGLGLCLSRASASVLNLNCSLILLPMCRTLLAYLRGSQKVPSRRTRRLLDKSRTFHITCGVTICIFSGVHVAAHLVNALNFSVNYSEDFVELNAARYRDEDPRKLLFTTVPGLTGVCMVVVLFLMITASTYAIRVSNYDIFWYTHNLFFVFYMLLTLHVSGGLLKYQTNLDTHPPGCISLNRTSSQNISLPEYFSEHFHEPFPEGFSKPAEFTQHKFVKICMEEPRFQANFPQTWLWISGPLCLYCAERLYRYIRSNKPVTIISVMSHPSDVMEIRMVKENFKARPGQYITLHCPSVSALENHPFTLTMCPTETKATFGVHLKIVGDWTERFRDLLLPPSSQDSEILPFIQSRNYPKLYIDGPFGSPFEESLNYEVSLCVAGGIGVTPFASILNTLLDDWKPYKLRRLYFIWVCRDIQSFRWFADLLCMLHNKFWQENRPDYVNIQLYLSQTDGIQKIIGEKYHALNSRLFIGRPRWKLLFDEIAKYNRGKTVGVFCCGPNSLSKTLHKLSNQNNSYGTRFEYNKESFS
Chain of NADPH oxidase 5 (Homo sapiens) (Q96PH1 whole entry, looked up): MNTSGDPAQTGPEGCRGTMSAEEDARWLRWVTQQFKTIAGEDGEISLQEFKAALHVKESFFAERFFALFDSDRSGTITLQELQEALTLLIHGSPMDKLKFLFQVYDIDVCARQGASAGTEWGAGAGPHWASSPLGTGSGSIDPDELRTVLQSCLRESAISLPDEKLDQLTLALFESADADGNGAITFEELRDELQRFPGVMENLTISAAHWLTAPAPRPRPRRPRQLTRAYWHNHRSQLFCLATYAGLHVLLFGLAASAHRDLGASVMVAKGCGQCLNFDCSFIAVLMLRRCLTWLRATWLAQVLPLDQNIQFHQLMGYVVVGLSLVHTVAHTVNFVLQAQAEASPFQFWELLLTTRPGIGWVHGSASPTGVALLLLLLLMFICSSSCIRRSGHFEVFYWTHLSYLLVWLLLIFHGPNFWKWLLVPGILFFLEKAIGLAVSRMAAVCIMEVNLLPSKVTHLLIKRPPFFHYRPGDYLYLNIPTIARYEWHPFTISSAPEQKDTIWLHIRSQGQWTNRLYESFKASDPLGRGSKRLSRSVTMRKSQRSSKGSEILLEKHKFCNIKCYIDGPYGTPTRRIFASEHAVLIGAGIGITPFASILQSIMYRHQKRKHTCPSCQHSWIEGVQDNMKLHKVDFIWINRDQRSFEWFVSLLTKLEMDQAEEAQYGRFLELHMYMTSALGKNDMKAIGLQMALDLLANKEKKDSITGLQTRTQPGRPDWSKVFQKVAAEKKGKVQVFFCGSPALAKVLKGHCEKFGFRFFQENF

## [N-]=[N+]=NCc1ccccc1[C@@H]1OC(c2ccc(OCCCO)cc2)=N[C@]1(Cc1ccccc1N=[N+]=[N-])C(=O)N1CCCCC1
[1]
  z-score: 0.155 (inactive)
[2]
  composite z-score: 0.358
[3]
  z-score: 16.3 (active)
[4]
  z-score: 2.78 (inactive)
[5]
  z-score: 1.15 (inactive)
[6]
  z-score: 0.86 (inactive)
[7]
  z-score: 0.0177
[8]
  z-score: -1.45 (inactive)
[9]
  z-score: 0.924 (inactive)
[10]
  z-score: 1.17
[11]
  z-score: -0.135
[12]
  z-score: -0.843
[13]
  z-score: 0.461
[14]
  z-score: -2.31
[15]
  z-score: -3.75
[16]
  z-score: 0.913
[17]
  z-score: -0.922 (inactive)
[18]
  z-score: -1.19
[19]
  z-score: -2.04
[20]
  z-score: -0.484 (inactive)

## C=C(C(=O)CC[C@H](OC(=O)c1ccccc1-c1ccccc1C(=O)O)c1ccccc1OCCO)C(C)C
[1]
  z-score: 0.342 (inactive)
[2]
  composite z-score: -0.0573
[3]
  z-score: 6.14 (inactive)
[4]
  z-score: 1.12 (inactive)
[5]
  z-score: 2.1 (inactive)
[6]
  z-score: 0.577 (inactive)
[7]
  z-score: -0.549
[8]
  z-score: 2.97 (inactive)
[9]
  z-score: -0.13 (inactive)
[10]
  z-score: -1.51
[11]
  z-score: 0.301
[12]
  z-score: 1.72
[13]
  z-score: 0.255
[14]
  z-score: -3.44
[15]
  z-score: -2.35
[16]
  z-score: -0.266
[17]
  z-score: 0.585 (inactive)
[18]
  z-score: -0.636
[19]
  z-score: 0.63
[20]
  z-score: 0.109 (inactive)

## COCCOC(=O)N1C(=O)[C@@]2(c3cc(C#CCNC(N)=O)ccc31)[C@H](c1ccc(O)cc1)N1[C@H](c3ccccc3)[C@H](c3ccccc3)OC(=O)[C@H]1[C@@H]2C(N)=O
[1]
  z-score: 0.847 (inactive)
[2]
  composite z-score: -0.67
[3]
  z-score: 0.646 (inactive)
[4]
  z-score: 0.783 (inactive)
[5]
  z-score: -0.158 (inactive)
[6]
  z-score: 0.386 (inactive)
[7]
  z-score: 0.285
[8]
  z-score: 0.37 (inactive)
[9]
  z-score: 0.163 (inactive)
[10]
  z-score: 0.361
[11]
  z-score: 1.66
[12]
  z-score: -0.654
[13]
  z-score: 0.405
[14]
  z-score: 0.337
[15]
  z-score: -0.933
[16]
  z-score: 2.07
[17]
  z-score: -0.0574 (inactive)
[18]
  z-score: -0.932
[19]
  z-score: -0.139
[20]
  z-score: 0.934 (inactive)

## O=C1OCCC/C=C\[C@H]2OC34C=CCN(c5ccc6ccccc6c5)C(=O)[C@H]3N(CCCO)C(=O)[C@@H]4C12 (stereo not given in full)
[1]
  z-score: -0.52 (inactive)
[2]
  composite z-score: -0.366
[3]
  z-score: 3.21 (inactive)
[4]
  z-score: 0.571 (inactive)
[5]
  z-score: -0.276 (inactive)
[6]
  z-score: 0.187 (inactive)
[7]
  z-score: 0.688
[8]
  z-score: 2.08 (inactive)
[9]
  z-score: 1.14 (inactive)
[10]
  z-score: 2.53
[11]
  z-score: -0.416
[12]
  z-score: 1.34
[13]
  z-score: 0.275
[14]
  z-score: 0.392
[15]
  z-score: -0.686
[16]
  z-score: -0.36
[17]
  z-score: -0.41 (inactive)
[18]
  z-score: -0.0534
[19]
  z-score: 1.37
[20]
  z-score: 0.252 (inactive)

## CN(C)CCCCCCNC(=O)[C@@H]1C[C@@H]2C(=O)N[C@@H](CCCCN)C(=O)N2[C@@H]1c1ccc(O)cc1
[1]
  z-score: 0.724 (inactive)
[2]
  composite z-score: 3.1
[3]
  z-score: 0.983 (inactive)
[4]
  z-score: -0.111 (inactive)
[5]
  z-score: 2.87 (inactive)
[6]
  z-score: -1.88 (inactive)
[7]
  z-score: 1.32
[8]
  z-score: -0.0284 (inactive)
[9]
  z-score: 0.901 (inactive)
[10]
  z-score: 1.13
[11]
  z-score: 1.4
[12]
  z-score: 0.576
[13]
  z-score: -0.521
[14]
  z-score: 0.56
[15]
  z-score: -0.345
[16]
  z-score: -0.695
[17]
  z-score: -0.625 (inactive)
[18]
  z-score: -0.273
[19]
  z-score: -1
[20]
  z-score: -0.3 (inactive)

## C=CCC(OC(C)=O)[C@@H]1[C@@H](N(Cc2cc3ccccc3o2)C(=O)c2ccc(-c3ccccc3)cc2)c2cc(OCCCO)ccc2N1C(=O)Cc1ccc(OC)cc1 (stereo not given in full)
[1]
  z-score: -1.14 (inactive)
[2]
  composite z-score: -0.0547
[3]
  z-score: 0.702 (inactive)
[4]
  z-score: 0.701 (inactive)
[5]
  z-score: 0.365 (inactive)
[6]
  z-score: 0.703 (inactive)
[7]
  z-score: 0.3
[8]
  z-score: -0.0713 (inactive)
[9]
  z-score: -0.918 (inactive)
[10]
  z-score: 1.09
[11]
  z-score: 0.315
[12]
  z-score: 0.443
[13]
  z-score: 1.04
[14]
  z-score: 0.0213
[15]
  z-score: -0.226
[16]
  z-score: 1.23
[17]
  z-score: -0.76 (inactive)
[18]
  z-score: 0.738
[19]
  z-score: 0.239
[20]
  z-score: 0.0443 (inactive)

## CC1(C)C(=O)C(c2ccccc2)=C2CN3C(=O)N(CCc4ccccc4)C(=O)C3(Cc3ccc(C(F)(F)F)cc3)C=C21 (stereo not given)
[1]
  z-score: -2.21 (inactive)
[2]
  composite z-score: 0.349
[3]
  z-score: 0.582 (inactive)
[4]
  z-score: 0.316 (inactive)
[5]
  z-score: 0.482 (inactive)
[6]
  z-score: 0.668 (inactive)
[7]
  z-score: 0.0875
[8]
  z-score: -0.462 (inactive)
[9]
  z-score: -1.68 (inactive)
[10]
  z-score: -0.494
[11]
  z-score: -0.902
[12]
  z-score: -0.586
[13]
  z-score: 0.409
[14]
  z-score: -1.49
[15]
  z-score: -1.75
[16]
  z-score: -2.08
[17]
  z-score: -2 (inactive)
[18]
  z-score: -0.00804
[19]
  z-score: -0.421
[20]
  z-score: 0.43 (inactive)

## CC(=O)NCCCC[C@@H]1NC(=O)[C@H]2C[C@@H](C(=O)NCCCCCNC(=O)CS)[C@@H](c3cccc(OCCO)c3)N2C1=O
[1]
  z-score: -0.486 (inactive)
[2]
  composite z-score: -0.0573
[3]
  z-score: 1.85 (inactive)
[4]
  z-score: 0.461 (inactive)
[5]
  z-score: -0.369 (inactive)
[6]
  z-score: 0.227 (inactive)
[7]
  z-score: 0.0439
[8]
  z-score: 1.87 (inactive)
[9]
  z-score: 0.825 (inactive)
[10]
  z-score: 0.697
[11]
  z-score: -0.227
[12]
  z-score: -0.146
[13]
  z-score: 0.0877
[14]
  z-score: 0.0637
[15]
  z-score: -0.433
[16]
  z-score: 1.09
[17]
  z-score: -0.286 (inactive)
[18]
  z-score: -0.428
[19]
  z-score: 0.0573
[20]
  z-score: -0.496 (inactive)
